In all, about 390,000 compounds went through this assay and about 60 (0.02%) were called active. Cut-off read from the data, not from the text of the source: active = activity change below about -50%; inconclusive = between about -30% and that limit; inactive = weaker than that. The entries come from a sample that favours actives as a whole.
Target: Mucolipin-1 (Homo sapiens) (UniProt Q9GZU1)
Test: qHTS for Inhibitors of the Human Mucolipin Transient Receptor Potential 1 (TRPML1);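 note: stimulus is agonist 54-4 at its EC80 concentration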
Settings: TRPML1-inducible cells, Ca2+ dye fluorescence, FDSS; stronger effect = lower value; inhibition of EC80 agonist-evoked calcium signal
Excerpt: Mutations of human Mucolipin transient receptor potential 1 (TRPML1) cause type IV mucolipidosis (ML4), a devastating neurodegenerative disease in young children. […] Currently, there is no treatment for ML4. […] Under physiological conditions, TRPMLs regulate membrane trafficking by transducing information about PI(3,5)P2 levels into changes in juxtaorganellar Ca2+, thereby triggering membrane fusion/fission events in the late endocytic pathways (endolysosomal trafficking). In addition, TRPML1 mediates release of Fe2+ from late endosomes and lysosomes, which is essential for cellular iron metabolism. Thus, impaired ion (Ca2+ and Fe2+) homeostasis underlies lysosomal dysfunction and ML4 phenotypes. In ML4 cells, the problem is twofold. First, defective Ca2+-dependent membrane trafficking due to TRPML1-deficiency causes accumulation of lipids and other bio-materials in the lysosome. The second strike comes from the lysosomal iron overload (due to impairment of TRPML1's Fe2+ conductivity), which converts the accumulated materials into the nondegradable (resistant to lysosomal degradation) lipofuscin (also called aging pigment) in the lysosome. Lipofuscin accumulation dramatically compromises the functions of lysosomes.
Niemann-Pick type C (NPC) disease is another lysosome storage disease (LSD) with severe neurodegeneration during the childhood. Currently, there is no cure for NPC. […] Thus, TRPML1 is likely to be an essential regulator of lysosome ion homeostasis. We specifically hypothesize that stimulating TRPML1's Fe2+/Ca2+ channel activity in the lysosome using synthetic agonists can alleviate neurodegeneration associated with ML4 or NPC.
To this end, a high throughput screen was developed in a miniaturized format to screen against the Molecular Libraries Small Molecule Repository (MLSMR) to find small molecules that act either as inhibitors or agonist against the TRPML1 channel.
NIH Chemical Genomics Center [NCGC]
NIH Molecular Libraries Probe Centers Network [MLPCN]
Assay Submitter (PI): Haoxing Xu, University of Michigan Ann Arbor
TRPML1-DL cells are dissociated from flasks, counted and, brought up to a density of 500,000 cells per mL of media containing a 1X Tet inducer. Using a Multidrop Combi, 3 uL of this cell solution is dispensed to each well of a 1536 TC treated, black, clear bottom hi base plate for a final cell density of 1,500 cells per well. The assay plates are incubated overnight (approximately 16 hours) at 37 degrees C and 5% CO2. Using a Multidrop Combi, 2 uL of ABD Ca8 no wash dye plus quencher is added to each well. The assay plates incubate at room temperature in the dark for 45-90 minutes. The assay plate is read on the FDSS using the following protocol: 10 second baseline read, 23 nL of compounds and controls are added using 1536 pintool, agonist read for 110 seconds, 1 uL EC80 addition (4 uM final 54-4 diluted in media), antagonist read for 110 seconds.
% is set by controls: 0 for no effect and ±100 for the full control effect.

Chain of Mucolipin-1 (Homo sapiens) (Q9GZU1 whole entry, looked up): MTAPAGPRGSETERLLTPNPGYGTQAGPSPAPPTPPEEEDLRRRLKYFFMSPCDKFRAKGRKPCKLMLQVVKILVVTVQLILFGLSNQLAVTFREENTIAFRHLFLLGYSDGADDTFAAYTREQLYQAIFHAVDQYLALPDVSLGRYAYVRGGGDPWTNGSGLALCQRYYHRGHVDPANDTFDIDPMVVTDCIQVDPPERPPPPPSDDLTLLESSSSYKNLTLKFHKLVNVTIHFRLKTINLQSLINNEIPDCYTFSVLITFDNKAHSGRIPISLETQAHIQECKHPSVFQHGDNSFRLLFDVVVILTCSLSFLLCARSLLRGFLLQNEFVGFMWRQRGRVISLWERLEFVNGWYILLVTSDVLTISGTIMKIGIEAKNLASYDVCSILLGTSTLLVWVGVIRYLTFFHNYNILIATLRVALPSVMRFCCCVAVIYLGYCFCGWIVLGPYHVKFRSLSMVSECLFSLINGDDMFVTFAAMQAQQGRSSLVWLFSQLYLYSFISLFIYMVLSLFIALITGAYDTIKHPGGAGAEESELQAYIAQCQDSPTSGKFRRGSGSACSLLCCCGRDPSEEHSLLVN

SMILES | activity change, negative = inhibition
Cc1ccc2ncc(C(=O)Nc3ccc(OC(F)(F)F)cc3)c(=O)n2c1 | 4.29% (inactive)
COc1cccc(CNC(=O)c2ccc3c(c2)N(Cc2ccc(C(F)(F)F)cc2)C(=O)c2ccccc2S3)c1OC | 37.3% (inactive)
CCOC(=O)CSC1=Nc2ccccc2C2=NC(CCC(=O)NCc3ccc(F)cc3)C(=O)N12 (stereo unspecified) | -10.5% (inactive)
Cc1c(NS(=O)(=O)c2ccc(Cl)cc2)c(=O)n(-c2ccccc2)n1C | -2.41% (inactive)
CN1CCN(/[N+]([O-])=N/Oc2ccc([N+](=O)[O-])cc2[N+](=O)[O-])CC1 | -8.85% (inactive)
Cc1ccc2cccc(NC(=O)C(C)Oc3ccc(C)c(C)c3)c2n1 (stereo unspecified) | -1.63% (inactive)
COc1cccc(Cn2c(SCc3ccc(C(=O)N4CCCCC4)cc3)nc3ccncc32)c1 | 17.2% (inactive)
C=C1CCN(C(CC(C)C)C(=O)N2CCOCC2)S(=O)(=O)c2ccccc21 (stereo unspecified) | -14.1% (inactive)
COC(=O)CC1Oc2ccccc2-n2cc(-c3ccccc3)nc21 (stereo unspecified) | 4.04% (inactive)
COc1ccc(C2=NC3(CCCCC3)N(CC(=O)Nc3ccc(C(C)C)cc3)C2=O)cc1 | 8.59% (inactive)
COc1ccc(CN2CCC(=O)c3ccccc3S2(=O)=O)cc1 | -9.22% (inactive)
COc1cccc2cc(-c3nc(Cl)c4c5c(sc4n3)CC(C)CC5)c(=O)oc12 (stereo unspecified) | -7.72% (inactive)
CCN(CC)/[N+]([O-])=N/OCOC(=O)Cc1c(C)n(C(=O)c2ccc(Cl)cc2)c2ccc(OC)cc12 | 37.6% (inactive)
O=C(CN1CCN(Cc2ccc(Cl)cc2)C1=O)NCc1ccc(F)cc1 | 3.6% (inactive)
Cc1ccccc1OCc1nc2c3cnn(-c4ccccc4F)c3ncn2n1 | -5.46% (inactive)
Cc1cc(OCC(=O)NCC2(N(C)C)CCCCC2)cc(C)c1Cl | -7.81% (inactive)
O=C(Nc1ccc(OC(F)(F)F)cc1)c1cc2c(=O)n3ccccc3nc2s1 | 9.57% (inactive)
CCOC(=O)c1cccc(NS(=O)(=O)c2cn(C)c(C)n2)c1 | 9.58% (inactive)
Cc1cccc(C(=O)N2c3nc(-c4ccco4)nn3C3(CCCCC3)[C@@H]3CCCC[C@@H]32)c1 | -0.973% (inactive)
COc1cc(Br)cc2cc(S(=O)(=O)c3ccccc3)c(=O)oc12 | 0.895% (inactive)
CC1=C(C(=O)OCc2ccc(C)cc2)C(c2ccccc2Cl)CC(=O)N1 (stereo unspecified) | 31.3% (inactive)
COc1ccc(NC(=O)CSc2nc3ncccc3[nH]2)c(OC)c1 | -10.8% (inactive)

SMILES | activity change, negative = inhibition
COc1ccc(CNC(=O)c2cc3c(=O)[nH]c4ccccc4c3s2)cc1 | -6.35% (inactive)
Cc1ccccc1CNC(=O)CSc1nnc(C)c2c(C)n(-c3ccccc3)nc12 | 2.86% (inactive)
COC(=O)c1ccccc1NC(=O)Cn1c(=O)n(-c2cccc(C(F)(F)F)c2)c(=O)c2c(C)c(C)sc21 | -25.8% (inactive)
Cc1ccc(SCC(=O)Nc2ccc3oc(-c4ccccc4C)nc3c2)cc1 | 7.73% (inactive)
Cc1ccccc1CN1CCC(CNC(=O)c2c(C)oc3ncnc(N4CCCCC4)c23)CC1 | 3.2% (inactive)
Cc1ccc(NC(=O)NC(C)c2c(-n3cccc3)sc(C)c2C)c(C)c1 (stereo unspecified) | 43% (inactive)
Cc1ccccc1NC(=O)Cn1c(=O)n(CCc2ccccc2)c(=O)c2ccccc21 | -6.8% (inactive)
CC(=O)Nc1ccc2nc(SCCOc3cc(C)cc(C)c3)sc2c1 | -12.9% (inactive)
CCc1ccc(S(=O)(=O)c2nnn3c2nc(NCc2ccccc2OC)c2cc(Cl)ccc23)cc1 | 11.3% (inactive)
CCc1ccc(S(=O)(=O)Nc2cc3c(C(=O)OCc4ccccc4)c(C)oc3c3ccccc23)cc1 | 28.4% (inactive)
CCN(Cc1ccccc1)S(=O)(=O)c1ccc2c(c1)CCCN2C(C)=O | -2.82% (inactive)
COc1cc(OC)c2c(c1C(CCN1CCCCC1)c1ccc(N(C)C)cc1)OC(=O)CC2c1ccc(N(C)C)cc1 (stereo unspecified) | -9.58% (inactive)
CC(C)(C)n1ncc2c(=O)n(Cc3ccc(C(=O)c4ccccc4)cc3)cnc21 | 1.11% (inactive)
O=C(CS(=O)(=O)c1cccc2nsnc12)N1CCN(c2cccc(Cl)c2)CC1 | -7.54% (inactive)
CCC1=Nc2cc(C(=O)NCC(C)c3ccccc3)ccc2Sc2ccc(C)cc21 (stereo unspecified) | 12% (inactive)
Cc1ccc(Cl)cc1NC(=O)CSc1nc2ccccc2nc1Cc1ccccc1 | 5.62% (inactive)
O=C(NCCS(=O)(=O)N1CCN(c2ccc(F)cc2)CC1)c1ccccc1Br | -27.6% (inactive)
CCn1cc2nc(SCc3ccccc3Cl)n(CCc3ccccc3)c(=O)c2n1 | -16.2% (inactive)
O=C(Nc1ccc2nc(SCC(=O)N3CCCc4ccccc43)sc2c1)c1ccc(F)cc1 | -5.54% (inactive)
Cn1nnc2c(N3CCN(c4ccccc4)CC3)ncnc21 | -12.6% (inactive)
COC(=O)c1ccc(NC(=O)c2cnn(-c3ccc(Cl)cc3)c2C2CCN(C(=O)OC(C)(C)C)CC2)cc1 | -3.85% (inactive)
COc1cc(OC)c2c(C)cc(=O)oc2c1C(CCN1CCCCC1)c1ccc(N(C)C)cc1 (stereo unspecified) | -6.66% (inactive)

SMILES | activity change, negative = inhibition
CCOC(=O)c1ccc(NC(=O)C2CC(=O)N(c3ccc(C(C)C)cc3)C2)cc1 (stereo unspecified) | -2.44% (inactive)
COc1ccc(N2CCN(C(=O)C3CCCN(C(=O)c4cc5sccc5n4C)C3)CC2)cc1 (stereo unspecified) | -10.9% (inactive)
CC(=O)Nc1ccc(NC(=O)CCCc2nc(-c3ccc(C(C)(C)C)cc3)no2)cc1 | -23.6% (inactive)
COC(=O)CCc1ccccc1S(=O)(=O)N(CCC(=O)OC)Cc1ccccc1 | -2.45% (inactive)
COc1ccc(S(=O)(=O)n2nc(C)c(S(=O)(=O)N3CCCCCC3)c2C)cc1 | -9.9% (inactive)
CCOc1ccc(CCNC(=O)c2cc3c(=O)n(C)c4ccccc4c3n2C)cc1 | -10.6% (inactive)
O=C(Nc1nc2c(s1)CCCC2)c1ccccc1F | 7.29% (inactive)
COc1ccc(NC(=O)c2ccc3nc(CCc4ccccc4)oc3c2)c(OC)c1 | 3.32% (inactive)
Cn1c(C(=O)N2CCC(C(=O)N3CCN(c4ccccc4)CC3)CC2)cc2sccc21 | -0.29% (inactive)
Cc1ccc(N2CC(c3nnc(Cc4ccccc4Cl)o3)CC2=O)cc1 (stereo unspecified) | -9.51% (inactive)
COc1cccc(-c2nnc(SCC(=O)N3CCC(C)CC3)o2)c1 | 0.454% (inactive)
Cc1ccc(Cl)cc1N(C)C(=O)Cn1nc(Cc2cccnc2)c2ccccc2c1=O | -7.38% (inactive)
Cc1ccc(CNC(=O)C2(C(F)(F)F)C/C(=C\CCO)CCCO2)o1 (stereo unspecified) | -4.32% (inactive)
CCOc1ccc(C2C(=O)N(C3CCCCC3)CC(=O)N2CCC2=CCCCC2)cc1OC (stereo unspecified) | -3.98% (inactive)
CCN(CC)CCNC(=O)c1cc2c(=O)oc3ccc(C)cc3c2s1 | -8.55% (inactive)
Fc1ccccc1Oc1ncnc2c1oc1ccccc12 | -7.01% (inactive)
COc1ccccc1-n1c(-c2ccc(C)cc2)cn2c3c(=O)n(C)c(=O)n(C)c3nc12 | -8.58% (inactive)
CCC(=O)N1CCc2cc(Br)cc(S(=O)(=O)CCC(=O)N3CCN(c4ccc(F)cc4)CC3)c21 | -21.4% (inactive)
Cc1ccc(S(=O)(=O)N(CC(=O)Nc2ccc(Cl)cc2Cl)c2ccccc2C)cc1 | 59.9% (inactive)
COC(=O)c1cccc(NS(C)(=O)=O)c1 | -60.5% (active)
COc1ccc(Br)cc1C1CC(=O)Nc2c1c(C)nn2-c1nc(C)cc(C)n1 (stereo unspecified) | -2.53% (inactive)
Cc1ccc(-c2cnc(C3CC3)o2)cc1S(=O)(=O)Nc1cccc(C)c1C | 5.77% (inactive)

SMILES | activity change, negative = inhibition
O=C(CSCc1cnn(-c2ccccc2)c1-n1cccc1)NCc1ccccc1Br | 2.1% (inactive)
CC(C)c1ccc(NC(=O)c2ccc3c(O)c(S(=O)(=O)c4ccccc4)c(=O)[nH]c3c2)cc1 | 8.74% (inactive)
CCOC(=O)c1cccc(NS(=O)(=O)c2cc(-c3cnc(C)o3)ccc2OC)c1 | 21% (inactive)
Cc1nc(SCC(=O)N2CCN(c3ccccc3)CC2)[nH]c(=O)c1C | 14.8% (inactive)
CC(=O)Nc1ccc(NC(=O)C2CCCN(S(=O)(=O)c3ccc4c(c3)CCCC(=O)N4)C2)cc1 (stereo unspecified) | -7.84% (inactive)
O=C(Nc1ccc(Br)cc1)c1cc2nc(-c3ccccc3)cc(-c3ccccc3)n2n1 | 63.6% (inactive)
COc1ccc(S(=O)(=O)c2c(Nc3cccc(Cl)c3)sc(C(=O)c3ccccc3)c2N)cc1 | 17% (inactive)
COc1cc(NC(=O)Cn2nc(-c3ccc(C)c(C)c3)ccc2=O)cc(OC)c1 | -17.3% (inactive)
CNC(=O)[C@]1(C(F)(F)F)C[C@H](CCc2ccccc2)CCCO1 | 7.15% (inactive)
COc1ccc(NC(=O)c2cc3cc(C)ccc3n2C)cc1 | -10.1% (inactive)
O=C(COc1ccccc1)NCc1ccc2c(c1)CCN2C(=O)c1ccc(F)cc1 | 25.6% (inactive)
Cc1ccc(Nc2nc(N)nc(CN3CCN(Cc4ccccc4)CC3)n2)cc1Cl | -62.2% (active)
COc1ccc(NC(=O)C2CCCN(S(=O)(=O)c3c(C)[nH]c(=O)[nH]c3=O)C2)c(OC)c1 (stereo unspecified) | -13.7% (inactive)
Cn1c(=O)c2sccc2n2c(CCC(=O)NCc3ccccc3Cl)nnc12 | 2.41% (inactive)
Cc1ccc(OCCSc2nc(C)c(Cc3ccccc3)c(=O)[nH]2)cc1 | -16.6% (inactive)
COc1cccc(CNC(=O)c2cc(=O)[nH]c3ccc(S(=O)(=O)N4CCCCC4)cc23)c1 | -1.14% (inactive)
COc1ccc(-c2nc3sc(CCNS(=O)(=O)c4ccc(F)c(C)c4)c(C)n3n2)cc1 | 16.5% (inactive)
COc1ccc2ncc3c(-c4ccc(C)c(C)c4)nn(CC(=O)NC4CCCC4)c3c2c1 | 6.38% (inactive)
Cc1ccc(NC(=O)CSc2nc3c([nH]c4ccccc43)c(=O)n2-c2ccccc2)cc1Cl | -8.82% (inactive)
COc1ccc(C2/C=C\CN(Cc3ccco3)C(C)C(=O)N2Cc2ccc(F)cc2)cc1 (stereo unspecified) | 19.9% (inactive)

Reference: PubChem BioAssay AID624415 (National Center for Advancing Translational Sciences (NCATS), 2012)
